Laboratory results from PubChem BioAssay (Tox21).
Inconclusive results are not listed. Entries that show only a call come without a potency. A number with no mark means an inactive call. The source made the active and inactive calls. Calls come from the whole dose curve; as a rule, active = well fitted cell-killing curve with a large enough effect in the repeat runs; inconclusive = weak or mixed curves, or effect the other way; inactive = flat fitted curve, though single readings scatter. Positions of bridges follow the written chain, without caps; N, C: chain ends. Non-standard residues stand in square brackets, D forms with d. Residues, ends and D or L forms follow the SMILES beside them. hArg = N=C(N)NCCCC[C@H](N)C(=O)O; Mpa = O=C(O)CCS

Assay: qHTS RealTime-Glo MT Cell Viability Assay in HEK293 cells - 32 hour (AID 1224868); note: nearly all actives have a fitted effect of over 50% in size; for activity change, negative = cytotoxic: top concentration of the series differs between compounds
Conditions: RealTime-Glo luminescence; series mostly up to 76.8 µM
Excerpt: National Center for Advancing Translational Sciences [NCATS]
NIH Chemical Genomics Center [NCGC]
U.S. Environmental Protection Agency [EPA]
National Institutes of Environmental Health Sciences [NIEHS]
National Toxicology Program [NTP]
U.S. Food and Drug Administration [FDA]
Measure of cell viability is critical in the cell-base assay. Analysis of cell viability is necessary for the characterization of cell responses to cytotoxic drugs and environmental stress. A RealTime-Glo MT Cell Viability Assay to monitor cell viability in real time of continues cell culture during 40 hours of compound treatment was used to screen Tox21 10K library compounds in Hek293 cells. The RealTime-Glo MT Cell Viability Assay is a nonlytic, homogeneous, bioluminescent method to measure cell viability in real time using a simple, plate-based method. The assay involves adding NanoLuc luciferase and a cell-permeant prosubstrate to cells in culture. Viable cells reduce the proprietary prosubstrate to generate a substrate for NanoLuc luciferase. This substrate diffuses from cells into the surrounding culture medium, where it is rapidly used by the NanoLuc Enzyme to produce a luminescent signal. The signal correlates with the number of viable cells, making the assay well suited for cytotoxicity studies.
Tox21 Assay Protocol Summary:
The mixture of Hek293 cell suspension and reagents were dispensed at 600cells/6 ul/well in 1536-well tissue culture treated black solid bottom plates using a Multidrop dispenser. After the assay plates were incubated at a 37 C/5% CO2 incubator for 5 hours, 23 nL of compounds dissolved in DMSO, positive and negative controls was transferred to the assay plate by a pintool work station. The plates were incubated at 37 C for 40 hours. The luminescence intensity were measured at 0h, 8h, 16h, 24h, 32h and 40h time points using ViewLux plate reader during compound treatment.
Potency is the fitted concentration of half-maximal effect.

SMILES | Potency | activity change, negative = cytotoxic
CN(C)CCCCl | inactive | 
C=CCCCCCCCCC(=O)OCCCC | inactive | 
CC(C)OC(=O)OCOP(=O)(CO[C@H](C)Cn1cnc2c(N)ncnc21)OCOC(=O)OC(C)C | inactive | 
NCc1ccc(S(N)(=O)=O)cc1 | inactive | 
C/C=C(\C)C(=O)OCCc1ccccc1 | inactive | 
CC(C)COC(=O)c1ccccc1 | inactive | 
C=CCCCC | inactive | 
CCCCCCCCCCCCCCC(=O)NC(CO)CCCCCCCCCCCCCC (stereo not given) | inactive | 
COc1cc(/C=C/C(N)=O)cc(OC)c1OC | inactive | 
COC(=O)/C=C\C(=O)O | inactive | 
CC1c2ccccc2CN1NC(=O)c1ccc(Cl)c(S(N)(=O)=O)c1 (stereo not given) | inactive | 
Cc1c(C(=O)c2c[nH]n(C)c2=O)ccc(S(C)(=O)=O)c1C1=NOCC1 | inactive | 
CC(=O)O[C@H]1C[C@@H]2CC[C@@]1(C)C2(C)C | inactive | 
COc1cc2c(cc1OC)C(=O)C(CC1CCN(Cc3ccccc3)CC1)C2 (stereo not given) | 21.3 µM (active) | 
CC(Oc1cc(Cl)ccc1Cl)C(=O)O (stereo not given) | inactive | 
CC(O)CC(C)O (stereo not given) | inactive | 
OCC1(CO)COCOC1 | inactive | 
CC1(C)O[C@H]2CC(=O)OC[C@]23[C@H]2CC[C@@]4(C)[C@H](c5ccoc5)OC(=O)[C@H]5O[C@]54[C@]2(C)C(=O)C[C@@H]13 | inactive | 
O=C1CCC(=O)N1Cl | inactive | 
COC(=O)CCCCC(CCSS/C(CCO)=C(\C)N(C=O)Cc1cnc(C)nc1N)SC(C)=O (stereo not given) | inactive | 

SMILES | Potency | activity change, negative = cytotoxic
CCCCCCC1(C)CCC(=O)O1 (stereo not given) | inactive | 
NC(=O)[C@@H]1CSSCCC(=O)N[C@@H](CCCCN=C(N)N)C(=O)NCC(=O)N[C@@H](CC(=O)O)C(=O)N[C@@H](Cc2c[nH]c3ccccc23)C(=O)N2CCC[C@H]2C(=O)N1 ([Mpa][hArg]GDWPC-NH2; disulfide 1-7) | inactive | 
CCCc1ccc(O)cc1 | inactive | 
CC(=O)C(C)O (stereo not given) | inactive | 
N#Cc1ccccc1O | inactive | 
CCO | inactive | 
C[C@H]1[C@@H](c2ccccc2)NC(=O)N1C | inactive | 
Nc1nc(-c2ccccc2)c(Br)c(=O)[nH]1 | inactive | 
O=Cc1ccccc1Cl | inactive | 
CC(=O)Nc1ccc(OC(=O)c2ccccc2OC(C)=O)cc1 | inactive | 
COP(=O)(O)OP(=O)(O)OC | inactive | 
CC(=O)OC(C)=O | inactive | 
O=C(Cn1ccnc1[N+](=O)[O-])NCc1ccccc1 | inactive | 
CC1(C)CC(OC(=O)CCCCCCCCC(=O)OC2CC(C)(C)NC(C)(C)C2)CC(C)(C)N1 |  | 12.2% [at 15.8 µM]
CC(C)OC(=O)CCC(=O)OC(C)C | inactive | 
CN(C)CCOC(=O)C(c1ccccc1)C1(O)CCCC1 (stereo not given) | inactive | 
CCCC(=O)OCCC(C)CCC=C(C)C (stereo not given) | inactive | 
CC(C)(C)NC[C@H](O)COc1cccc2c1CCCC2=O | inactive | 
O=C(O)CNC(=O)CNC(=O)CNC(=O)CSC(=O)c1ccccc1 | inactive | 
CCC(C)OC(C)CC (stereo not given) | inactive | 
